# About 13,000 (27%) of roughly 48,000 compounds showed an effect of 50% or more. The list shows a part of the results.
# System: Wolbachia pipientis
# Assay: Anti-Wolbachia Cell-Based Screen
# Format: functional
# Parameters: scale not given: in the data most compounds retested in dose-response had high values
# Conditions: 5 µM
row,Structure (SMILES),Percent Effect [%]
1,COc1ccccc1CC(=O)N1CCCC(n2nc(C)cc2C)C1 (stereo not drawn),7.114
2,COc1ccc2c(c1)CCCN(C(C)C(=O)NC(N)=O)C2 (stereo not drawn),-1.078
3,O=C(c1cc(=O)n(-c2ccccc2)[nH]1)N1CCCC(c2ccn[nH]2)C1 (stereo not drawn),77.64
4,COCC1c2c(cnn2CC2CC2)CCN1Cc1cccs1.O=C(O)C(F)(F)F.O=C(O)C(F)(F)F (stereo not drawn),-10.1
5,Cc1ccc(CN(C)Cc2ncc(C(C)(C)C)o2)o1,106.2
6,O=C1CC2(CCN(Cc3ccc(C(F)(F)F)nc3)CC2)CN1,-10.7
7,CC(=O)N[C@@H]1C[C@H](Cc2ccccc2)O[C@H](c2ccc(C(=O)O)cc2)C1,-2.466
8,Cl.O=C(C1CCC1)N1C[C@@H](c2ccsc2)[C@@H]2CN(C3CCCC3)CC[C@@H]21,127.5
9,Cc1nnc(NCC(c2ccco2)N2CCCCC2)c(C#N)c1C (stereo not drawn),-2.88
10,COCCc1noc(CN2CCCc3cccc(OC)c32)n1,0.4274
11,CN(C)C(C(=O)NC1(CO)CCCC1)c1ccc(F)cc1 (stereo not drawn),-4.7
12,CSC1(CNc2ccc(Br)cn2)CCOCC1,-9.614
13,CC(c1cccc(-c2ncccc2C#N)c1)N(C)C (stereo not drawn),104.1
14,Cc1ncccc1-c1cc2cccnc2n1CCCNC(=O)C(C)(C)C.Cl,83.99
15,COc1c(C2CCCN2C(=O)c2cccc(C)n2)c(C)nn1C (stereo not drawn),93.53
16,Cc1cnc(CN2CCOC(CN(C)c3cccnn3)C2)cn1 (stereo not drawn),10.01
17,Cc1ccc(N2CCCC(N(C)Cc3nnc(C4CC4)o3)C2)nn1 (stereo not drawn),-13.84
18,CCOC(=O)C1CCCN(Cc2c[nH]nc2-c2cc3ccccc3o2)C1 (stereo not drawn),-24.88
19,CSc1nccn1-c1cccc(C(=O)NCc2nnc(C)n2C)c1,4.938
20,CN1CC[C@]2(CN(C(=O)[C@H]3CCCO3)C[C@H]2c2ccccc2)C1=O,-10.86
21,Cc1cnn(CC2CCCCN2C(=O)c2nccnc2N)c1 (stereo not drawn),123.3
22,Cc1cc2nc(C(C)C)cc(NCC(c3ccccn3)N(C)C)n2n1 (stereo not drawn),15.65
23,COc1cc2nc(C)sc2cc1NC(=O)CN(C)C(C)C,-15.43
24,Cc1ccc(S(=O)(=O)N(C)Cc2cnccn2)cc1N(C)C,-3.361
25,O=C(CCC(=O)N1CCC(Cc2ccc(CO)cc2)C1)c1ccccc1 (stereo not drawn),-6.413
26,O=C(c1cccc(S(=O)(=O)NCCCc2ncc[nH]2)c1)N1CCOCC1,-4.417
27,CCc1ncncc1C(=O)NCCNS(=O)(=O)c1ccccc1,12.25
28,CN(Cc1cn[nH]c1-c1ccc(F)cc1)C(=O)CCC1CC1,-8.61
